Bioassay records: PubChem BioAssay, National Center for Advancing Translational Sciences (NCATS)
A selection: hits, their analogues and other compounds. The true share with any hit is near 6.5%.
Marburg entry inh = blocks Marburg virus binding to or entry into cells. Marburg virus pseudotyped entry inhibition, cell reporter. Potency, µM (highest dose often 37.8 µM), most hits filed as inhibitors. actives 1.8% (n = 300,000). AID 540276; calls by dose curve; tested in HEK293 cells
Vaccinia mCherry = vaccinia inhibition (mCherry reporter); Vaccinia virus mCherry reporter infection, fluorescence; Potency, µM (series often up to 36.5 µM), most hits filed as inhibitors; actives 0.63% (n = 310,000); calls by dose curve; tested in A549 cells; also: nearly all actives have a fitted effect of over 35% in size
VACV Venus inh = vaccinia inhibition (Venus reporter) | Vaccinia virus Venus reporter expression, fluorescence | Potency, µM (doses to about 36.5 µM), hits mostly inhibitors | actives 0.46% (n = 330,000); calls by dose curve; tested in A549 cells; also: nearly all actives have a fitted effect of over 30% in size
HCMV inh = inhibitors of human cytomegalovirus; HFF cells, HCMV-luciferase reporter, 72 h; stronger effect = lower value; activity change, negative = inhibition, % at 57.5 µM; actives 4.5% (n = 410,000); in the data active = activity change below about -60%; inconclusive = no clear call, values can overlap the other calls; inactive = above about -39%
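Inhibition of viral replication was scored as loss of reporter luminescence in HFFs infected with HCMV-luciferase (MOI 1 PFU/cell) for 72 h; compounds tested at 2 doses, normalized to buffer and Salinomycin controls.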
LASV entry inh = inhibitors of Lassa virus binding or cell entry. AID 540256. Lassa virus pseudotype entry inhibition, cell reporter. Potency, µM (highest dose often 37.9 µM), actives largely listed as inhibitors. actives 1.2% (n = 300,000); calls by dose curve; tested in HEK293 cells; also: nearly all actives have a fitted effect of over 50% in size
FMDV inh = blocks foot and mouth disease virus. Potency, µM (top dose mostly 57.9 µM), hits mostly inhibitors. FMDV antiviral cell-based qHTS. actives 1.2% (n = 410,000). AID 1159524; calls by dose curve; tested in HEK293T cells; also: read-out not given here; nearly all actives have a fitted effect of over 45% in size
Numbers stand for hits; 0 = inactive; ? = inconclusive; - = no result shown; + = active, no number; ! = not active in a repeat; [ ] = remark or other dose.

SMILES	Marburg entry inh	Vaccinia mCherry	VACV Venus inh	HCMV inh	LASV entry inh	FMDV inh
C#CCOCCOCCOCCNc1nc(N2CCN(C(=O)CCCCCCCCCCNC(=O)[C@H](CO)n3cc(CCCSC)nn3)CC2)nc(N2CCN(C(=O)CCCCCCCCCCNC(=O)[C@H](CO)n3cc(CCCSC)nn3)CC2)n1	-	?	?	-71	-	0
CCN(CC)c1ccc(NC(=O)c2sc3ccccc3c2Cl)cc1	-	0	0	0	0	0
CC(C)[C@@H]1Cc2c(C#N)c(N)n(C)c(=S)c2CO1	0	-	-	-	-	-
Nc1nonc1-n1nnc(C(=O)N/N=C/c2ccc(Br)cc2)c1-c1ccc2c(c1)OCO2	?	0	0	+	0	0
C[C@H]1[C@@H](NC(=O)Nc2cccc(C(F)(F)F)c2)CC[C@@]23CCCN2C(=O)CCC[C@@H]13	-	-	-	0	-	-
CSc1cccc(NS(=O)(=O)c2ccc3c(c2)CCN3C(C)=O)c1	-	-	-	-87.9	-	0
CCCCSc1ncnc2c1ncn2C1CCCCO1 (stereo not given)	?	0	0	0	?	0
Cc1cccc(NC(=O)c2ccc3oc(=O)c(S(=O)(=O)c4ccc(F)cc4)cc3c2)c1C	0	0	0	0	0	32µM
CCOc1ccc(/C=C/C(=O)c2cc(Br)ccc(=O)c2O)cc1	?	0	0	0	?	?
Cn1cc([N+](=O)[O-])c(C(=O)Nc2ccc(C3CCCCC3)cc2)n1	-	-	-	-100	-	0
COc1ccc(-c2ccc3oc(-c4ccc(OC)cc4)c(-c4ccc(OC)cc4)c3c2)cc1	-	0	0	0	-	0
CCCCCCSc1cc(-c2nc3cc(C)ccn3c2NC2CCCCC2)ccc1OC	-	0	0	0	-	?
CCc1ccc(-c2cc(C(=O)Nn3cnnc3)c3ccccc3n2)cc1	1µM	0	0	0	1.3µM	11µM
CCNc1ncc2nc(-c3ccc(Cl)cc3)c(=O)n(-c3ccc(OC)cc3)c2n1	-	-	-	-	-	0
CCOc1ccc(OCc2ccc(C(=O)N/N=C(\C)c3ccccn3)cc2)cc1	7.9µM	1.8µM	?	-85	11µM	0
C(=C\c1ccco1)/c1ccc2ccccc2n1	2.8µM	0[7.34 µM]	0[7.34 µM]	0	?	0
CCOC(=O)Cn1c(=O)n(CC2CCCO2)c2nc(-c3ccc(C)cc3)nc(C(N)=O)c21 (stereo not given)	-	0	0	0	0	0
CC1=N/C(=C\c2ccc([N+](=O)[O-])cc2)C(=O)N1c1ccc(C)c(Cl)c1	-	-	-	0	-	-
Cc1ccc(-n2c(=O)c3ccc(C(=O)NCc4ccccc4Cl)cc3n(CC(=O)Nc3cccc(F)c3)c2=O)cc1	0	0	0	0	0	0
O=C(COc1ccccc1Cl)N(Cc1cccs1)C1CCS(=O)(=O)C1 (stereo not given)	0	0	0	0	0.5µM	0
O=C1NC(c2ccccc2)=C(c2nc3ccccc3s2)C(c2ccccc2)N1 (stereo not given)	0	0	0	0	9.2µM	?
COc1cc(OC)c(NC(=O)Cc2c(C(=O)O)c(C)cn2C)cc1Cl	-	0	0	0	0	0
OCCN1CCN(Cc2ccc3c(c2)CN(Cc2cc4ccccc4o2)CCO3)CC1	-	0	0	-	-	0
CC[C@@]1(C)Cc2c(sc3c2c(=O)n(C)c2nnc(SCc4ccccc4)n32)CO1	0	-	-	-	-	-
Cc1nc(-c2ccc(C(=O)Nc3ccc(F)cc3)cc2)cs1	6.3µM	0	0	?	?	0
SMILES	Marburg entry inh	Vaccinia mCherry	VACV Venus inh	HCMV inh	LASV entry inh	FMDV inh
COCCCN1C(=O)c2[nH]nc(-c3ccccc3O)c2C1c1ccc(OCc2ccccc2)cc1 (stereo not given)	?	0[7.34 µM]	0[7.34 µM]	-96	?	?
NC(c1ccccc1)c1csc(NC(=O)Nc2cccc(Cl)c2)n1 (stereo not given)	-	0	10µM	0	-	0
O=C(Nc1cccc(C(F)(F)F)c1)n1cc(-c2ccccn2)c(N2CCOCC2)n1	0	0	0	-64.0	0	0
Cc1nn(Cc2ccc(C(=O)NC(C)(C)C)o2)c(C)c1Br	?	-	?	-80	0	?
N#C/C(=N\Nc1ccc(Cl)c(Cl)c1)C(=O)C1CC1	?	0	?	-100	?	0
CCn1c(SCC(=O)c2[nH]c(C)c(C(C)=O)c2C)nnc1-c1cccs1	0	-	-	-93	0	?
CS(=O)(=O)N1CCN(c2ccc(NC(=O)c3cc4ccccc4o3)cc2)CC1	-	-	-	0	-	0
CC1(C)Oc2cc3oc(-c4cc(O)cc(O)c4)cc3cc2CC1O (stereo not given)	-	0	0	0	-	11µM
O=C(Nc1nc(-c2cc(Cl)sc2Cl)cs1)c1ccc(Br)s1	?	0	0	0	?	0
CCc1ccc2c(Cl)c(C(=O)N/N=C/c3c[nH]c4ccccc34)sc2c1	?	-	?	0	10µM	0
COc1ccc(C2c3ccc4ccccc4c3Oc3ncn(CCCO)c(=N)c32)cc1OC (stereo not given)	?	0[7.34 µM]	0[7.34 µM]	0	?	0
